Most compounds without a hit are left out; they make up all but 27% or so of the library.
CYP2C19 inhib = blockers of cytochrome P450 2C19 activity – biochemical, luminescence, ADME assay, primary screen; P33261; CYP2C19 Supersomes, luciferin-H EGE luminescence, 30 min; inhibition, % at 5 µM; actives 21% (n = 96,000); AID 778, 2007;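 active means CYP2C19 inhibition above a set limit at 5 µM in the primary screen, cut at about 50% in these data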
CYP2C19 act = human CYP2C19 activators, primary screen, biochemical, luminescence | 96,000 tested, under 10 active | activation factor at 5 µM | Cytochrome P450 2C19 (Homo sapiens), P33261 | recombinant CYP2C19, luciferin-H EGE luminescence; active compounds read high; 0 = fully inhibited enzyme, 1 = untreated enzyme;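 active means activation factor of at least 2 at 5 µM in the primary screen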
CYP2C9 inh = blockers of cytochrome P450 2C9 activity – biochemical, luminescence, ADME assay, primary screen; P11712; CYP2C9 Supersomes, luciferin-H conversion; inhibition, % at 5 µM; actives 20% (n = 96,000); AID 777, 2007;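 active means blocking of liver enzyme CYP2C9 beyond about 50% at 5 µM, limit read from the data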
Target sequence (P11712 whole entry, looked up): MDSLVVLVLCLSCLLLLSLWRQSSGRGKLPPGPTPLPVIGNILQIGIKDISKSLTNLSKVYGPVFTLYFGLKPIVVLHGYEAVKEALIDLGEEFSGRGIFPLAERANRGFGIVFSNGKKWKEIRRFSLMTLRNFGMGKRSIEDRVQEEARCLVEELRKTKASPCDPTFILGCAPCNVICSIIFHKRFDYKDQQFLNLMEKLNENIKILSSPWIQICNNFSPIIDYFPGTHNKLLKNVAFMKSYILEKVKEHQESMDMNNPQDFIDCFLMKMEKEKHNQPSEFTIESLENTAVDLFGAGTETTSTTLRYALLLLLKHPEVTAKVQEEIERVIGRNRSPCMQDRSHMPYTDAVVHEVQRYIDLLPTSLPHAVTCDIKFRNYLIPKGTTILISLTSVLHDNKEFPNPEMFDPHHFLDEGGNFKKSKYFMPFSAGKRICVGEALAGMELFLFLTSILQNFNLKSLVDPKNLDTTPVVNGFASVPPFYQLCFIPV
sEH activator = soluble epoxide hydrolase activators, primary screen, biochemical, human sEH; AID 717, 2007; activation, % at 2 µM; purified human sEH enzymatic activity, activator screen; Bifunctional epoxide hydrolase 2 (Homo sapiens), P34913; actives 0.04% (n = 91,000); in the data active means activation above about 37%
CYP2C9 activ = human CYP2C9 activators, primary screen, biochemical, luminescence. actives 1.4% (n = 96,000). recombinant CYP2C9, luciferin-H conversion; active compounds read high; factor 1 = untreated enzyme, 0 = blocked. activation factor at 5 µM. Cytochrome P450 2C9 (Homo sapiens), P11712;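 active means activation factor of 2 or more for CYP2C9 at a 5 µM dose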
sEH inhibitor = soluble epoxide hydrolase inhibitors, primary screen, biochemical, human sEH; Bifunctional epoxide hydrolase 2 (Homo sapiens), P34913; recombinant human sEH enzymatic activity assay; inhibition, % at 2 µM; actives 0.34% (n = 91,000); AID 707, 2007; in the data active means inhibition above about 80%
Of the large screens only hits and unclear results are named; the others gave an inactive call.

N#Cc1c(N2CCCCC2)nc(N)c2c(N)nc3c(c12)CC(c1ccccc1)O3 (stereo unspecified)	CYP2C9 inh 64
Cc1ccc(-n2nc(C(=O)NCc3ccc(C)o3)c3c4ccccc4n(C)c3c2=O)cc1	none
CC(C)CNS(=O)(=O)c1ccc(CCC(=O)NCc2ccco2)cc1	none (no result: CYP2C19 inhib, CYP2C19 act, CYP2C9 inh, CYP2C9 activ)
COC(=O)c1sccc1NC(=O)CSc1nnnn1-c1ccccc1C	none
COc1ccc(OC)c(-c2csc3nnc(SCC(=O)Nc4ccc(NC(C)=O)cc4)n23)c1	CYP2C9 inh 53
COCCCNC(=O)C12CCC(C)(C(=O)C1)C2(C)C (stereo unspecified)	none
Clc1ccc(CSc2nc3ccncc3[nH]2)cc1	CYP2C19 inhib 98, CYP2C9 inh 89
COc1ccc(-c2nc3nc(C)cc(=O)n3[nH]2)cc1	none
CC(C)(C)n1nc2c(c1NC(=O)COc1ccc3ccccc3c1)CS(=O)(=O)C2	none
CCCc1cc(C(=O)N/N=C/c2ccc(CC)s2)c2ccccc2n1	CYP2C9 inh 65
COc1ccc(S(=O)(=O)N2CC(C)N(S(=O)(=O)c3ccc(OC)cc3)CC2C)cc1 (stereo unspecified)	none (no result: sEH activator, sEH inhibitor)
Cc1ccc(N2CC(C(=O)N3CCCc4ccccc43)CC2=O)cc1 (stereo unspecified)	CYP2C19 inhib 68, CYP2C9 inh 96 (no result: sEH activator, sEH inhibitor)
COC(=O)NCC1(C)CC(NC(=O)OC)CC(C)(C)C1 (stereo unspecified)	CYP2C19 inhib 76.9
COc1cc(C)c(C(C)C)cc1S(=O)(=O)N1CCN(C)CC1	none
COc1ccc(NC(=O)CN(c2ccccc2)S(=O)(=O)N(C)C)cc1OC	none
CCS(=O)(=O)CCSc1nc2ccccc2o1	none
CCCNS(=O)(=O)c1ccc(CCC(=O)N2CCC(C)CC2)cc1	CYP2C19 inhib 82, CYP2C9 inh 52
CCC(=O)Nc1cccc(C(=O)OCC(=O)c2ccccc2Cl)c1	CYP2C9 activ 3.4
S=P(c1ccc(N2CCOCC2)cc1N1CCOCC1)(N1CCOCC1)N1CCOCC1	none (no result: sEH activator, sEH inhibitor)
O=C(Cn1nnc(-c2ccccc2Cl)n1)NCc1ccc2c(c1)OCO2	CYP2C9 inh 94
CCNC(=S)NNC(=O)c1cc(-c2ccc(OCC)cc2)nc2ccccc12	CYP2C9 inh 79
Cc1ccc(C(c2nnnn2CCc2ccccc2)N2CCC(C)CC2)cc1 (stereo unspecified)	none (no result: CYP2C19 inhib, CYP2C19 act, CYP2C9 inh, CYP2C9 activ)
CCC(C)n1cnc2c(c1=O)c1nc3ccccc3nc1n2Cc1ccc2c(c1)OCO2 (stereo unspecified)	CYP2C19 inhib 81, CYP2C9 inh 99
COc1ccc(-n2c3c(cc(C(=O)N4CCCCC4)c2=O)C(=O)CC(C)(C)C3)cc1	none
COc1ccc2c(c1)c1ncn(CCN3CCCCC3)c(=O)c1n2C	CYP2C9 inh 56
Cc1ccc(C(=O)Nc2ccc(O)c(C(=O)O)c2)o1	none
Cc1ccc(Nc2nc3nonc3nc2N(C)C)cc1	none
CCOC(=O)C1(C(=O)OCC)CC1c1ccccc1 (stereo unspecified)	none
Cc1ccc2c(c1)C(O)(c1c(C)[nH]c3ccccc13)C(=O)N2 (stereo unspecified)	CYP2C19 inhib 98.3, CYP2C9 inh 59.6
Cc1cc2nc3c(c(=O)n2[nH]1)CCCC3	sEH activator 37.3
Cc1ccnc2nc(C(=O)Nc3ccc4c(c3)OCO4)nn12	CYP2C19 inhib 75
Cc1nn(Cc2ccc(Cl)c(Cl)c2)c(C)c1NC(=O)c1sc2ccccc2c1Cl	CYP2C19 inhib 70, CYP2C9 inh 87
FCCCOc1ccc(/C=N/OCc2ccc(Cl)cc2Cl)cc1	none
CN(C)c1oc(-c2ccccc2Cl)nc1S(=O)(=O)c1ccccc1	CYP2C19 inhib 79
Cc1c(C#N)c2ccccc2n1CC(=O)NC(C)c1ccccc1 (stereo unspecified)	CYP2C19 inhib 87.3, CYP2C9 inh 58.8
C/C=C(\C)c1nnc(NC(=O)c2ccco2)s1	none
COC(=O)c1ccc(CSc2nnc(N)s2)cc1	CYP2C19 inhib 73.8 (no result: sEH activator, sEH inhibitor)
COc1cc(C2C(C#N)=C(N)N(c3cccnc3)C3=C2C(=O)CCC3)ccc1O (stereo unspecified)	none
CN1c2ccccc2C(C)(C)C12C=Nc1c(cc(N3CCOCC3)c3ccccc13)O2 (stereo unspecified)	CYP2C9 inh 70
CCOc1ccc(OCC)c(NC(=O)CCn2c(=O)oc3ccccc32)c1	none
COC(=O)c1ccc2c(=O)n(NC(=O)C(c3ccccc3)c3ccccc3)c(=S)[nH]c2c1	CYP2C9 inh 62
CCOC(=O)N1CCN(C(=O)C2CCN(Cc3nc(-c4ccccc4C)oc3C)CC2)CC1	none (no result: sEH activator, sEH inhibitor)
COc1ccc(C2=NOC(C(=O)NCc3ccco3)C2)cc1 (stereo unspecified)	none
Cc1cc(=O)oc2cc(OCC(=O)N3CCCc4ccccc43)ccc12	CYP2C9 inh 75.4
Cc1ccc2nc(-c3ccc4c(c3)OCCO4)cc(C(=O)O)c2c1	CYP2C9 inh 81
CCOc1ccc(-n2nnc3c(=O)n(C/C=C/c4ccccc4)cnc32)cc1	none (no result: sEH activator, sEH inhibitor)
COc1ccc(Cl)cc1CN1CCN(c2nc(C)cc(C)c2C#N)CC1	CYP2C19 inhib 92.1, CYP2C9 inh 78.7
Cc1cccc(Sc2nc(-c3ccccc3)ccc2C#N)c1	none
COc1ccccc1NC(=O)C(=O)N1N=C(C(C)C)CC1(O)C(F)(F)F (stereo unspecified)	none
COc1cccc(Oc2cncnc2-c2ccc(OC)cc2O)c1	CYP2C19 inhib 98, CYP2C9 inh 99
CCCCNC(=O)c1ccccc1C(=O)NCCCC	none
O=C(CNC(=O)C1CCCCC1)Nc1ccc(Cl)cc1	none
O=C(COC(=O)CCS(=O)(=O)c1ccc(Cl)cc1)NC1CCCCC1	none
COc1ccc(OC)c(S(=O)(=O)N2CCCCCC2)c1	none (no result: sEH activator, sEH inhibitor)
CC(O)C(=O)N/N=C/c1cccc(Cl)c1Cl (stereo unspecified)	none
CCCc1nc2oc3c(NCC4CCCO4)ncnc3c2c2c1COC(C)(C)C2 (stereo unspecified)	CYP2C9 inh 52 (no result: sEH activator, sEH inhibitor)
COCC(C)OC(=O)c1c(N)n(CC(C)C)c2nc3ccccc3nc12 (stereo unspecified)	none
O=c1c2ccccc2nc(SCc2cn3ccsc3n2)n1-c1ccc(F)cc1	CYP2C19 inhib 84, CYP2C9 inh 97
COc1ccc(S(=O)(=O)CCC(=O)N2c3ccccc3CC2C)cc1 (stereo unspecified)	CYP2C9 activ 2 (no result: sEH activator, sEH inhibitor)
N#CC1=C(SCC(=O)NCc2ccccc2)NC(=O)CC1c1ccco1 (stereo unspecified)	CYP2C19 inhib 67, CYP2C9 inh 88
O=C(Nc1ccccc1C(=O)Nc1ccc2c(c1)OCO2)c1cccs1	none
CCCCOc1ccc(CNC(=O)NS(=O)(=O)c2ccc(OCC(C)C)cc2)cc1	CYP2C9 inh 90.4
CCOc1cc(S(=O)(=O)NCc2ccccc2)ccc1F	none
Oc1cc2ccccc2cc1-c1n[nH]c(=S)o1	CYP2C9 inh 68.1
Cc1[nH]c2c(Br)cccc2c1[C@H]1[C@@H](CC#N)C1(C)C	CYP2C9 inh 55
COc1ccc(OC)c(N=C(C)C2=C(O)COC2=O)c1	none (no result: sEH activator, sEH inhibitor)
O=C(c1ccc(Cl)c(Cl)c1)c1cc(-c2ccccn2)c(N2CCOCC2)s1	CYP2C9 inh 65.3

Source: PubChem
